High-throughput results (PubChem BioAssay)
An excerpt weighted towards active compounds, which were near 19% of everything screened.
HT1080NT lethal: kills 2HG-producing HT-1080-NT fibrosarcoma cells; Potency, µM (highest dose often 46.1 µM), most hits filed as cytotoxic; HT-1080-NT fibrosarcoma viability, CellTiter-Glo ATP luminescence, 48 h; 360,000 compounds, 1.6% hits; AID 686970;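 note: NT is the 2HG producing partner of a matched IDH1 knockdown line; nearly all actives have a fitted effect of over 55% in size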
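750 cells/well, RPMI + 5% FBS; 2 h settle, compound pin-transfer, 48 h at 37 degrees C. CellTiter-Glo 10 min RT, luminescence. Normalized to DMSO and media-only wells.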
DT40 TDP1 no CPT: qHTS for Inhibitors of human tyrosyl-DNA phosphodiesterase 1 (TDP1): qHTS in cells in absence of CPT; DT40 Tdp1-/- hTDP1 cells, no CPT, ATP luminescence, 48 h; Potency, µM (highest dose often 46.2 µM), hits mostly inhibitors; 420,000 compounds, 15% hits; note: nearly all actives have a fitted effect of over 55% in size
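Chicken DT40 Tdp1-/- cells stably complemented with human TDP1 were seeded at 400 cells/well with DMSO in place of 20 nM camptothecin. After compound pinning, cells grew at least 48 hr at 37 °C; viability read by CellTiter-Glo luminescence.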
TDP1 cell CPT: growth inhibition of DT40 Tdp1-/-;hTDP1 cells with camptothecin (screen for TDP1 inhibitors); chicken DT40 Tdp1-/-;hTDP1 cells + 20 nM CPT, ATP luminescence, 48 h; Potency, µM (doses to about 46.2 µM), usual class: inhibitors; 420,000 compounds, 12% hits; note: nearly all actives have a fitted effect of over 55% in size
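Cell growth measured by CellTiter-Glo luminescence after a minimum 48 h, 37 C compound exposure with 20 nM CPT in Tdp1-knockout DT40 cells stably expressing hTDP1, seeded 400/well; qHTS titration format.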
IL-1B inflam inh: inflammasome signaling inhibition, IL-1 beta readout; THP-1 LPS/ATP IL-1B secretion, AlphaLISA, 16 h; active compounds read low; activity change, % at 57.5 µM; 360,000 compounds, 4.7% hits; AID 743279; in the data active = activity change below about -50%; inconclusive = mostly about -30% to -49%
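Secreted IL-1B measured by AlphaLISA bead assay after 16 h compound exposure of THP-1 cells; compounds (final up to 57.5 uM) added 1 h before LPS (250 ng/mL) and ATP (1.25 mM) stimulation; lower signal means less secretion.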
HT1080 IDH1KD tx: HT-1080 IDH1 knockdown cell toxicity (counter line). 360,000 compounds, 2% hits. Potency, µM (highest dose often 46.1 µM), usual class: cytotoxic. HT-1080 IDH1 knockdown viability, ATP luminescence, 48 h
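Viability of IDH1-knockdown HT-1080 fibrosarcoma cells was assessed by CellTiter-Glo after 48 h at 37 °C with titrated compound; concentration-effect curves were classified by fit quality and response size.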
Hits are given with their value. Unless noted, calls come from the whole dose curve; as a rule, active = well fitted curve in the direction sought with a large enough effect; inconclusive = small, poorly fitted or top-dose-only effect, or another doubt; inactive = no such curve, though single readings can be large; an effect the other way counts as inactive or inconclusive.

How did Cc1ccc(NC(=O)OCc2ccccc2S(C)=O)cc1 (stereo unspecified) do in these assays?
HT1080NT lethal: inactive; DT40 TDP1 no CPT: inactive; TDP1 cell CPT: inactive; IL-1B inflam inh: inactive; HT1080 IDH1KD tx: inactive

What do the screens show for `CN(C)c1ccc(C2C=Cc3ccccc32)c2ccccc12` (stereo unspecified)?
DT40 TDP1 no CPT: inconclusive; TDP1 cell CPT: inactive

How did Cc1ccc(CNC(=O)CSCc2ccccc2C)cc1 do in these assays?
DT40 TDP1 no CPT: inactive; TDP1 cell CPT: inconclusive

What do the screens show for `Cc1ccc2c(c1)N(C(=O)N1CCC(C(=O)NCc3cccs3)CC1)CC(C)O2` (stereo unspecified)?
DT40 TDP1 no CPT: 18µM; TDP1 cell CPT: inconclusive

What do the screens show for `CCC(=O)c1ccc(OCC(=O)OCC(=O)N(CCC#N)c2ccc3c(c2)OCCO3)cc1`?
HT1080NT lethal: inactive; DT40 TDP1 no CPT: inactive; TDP1 cell CPT: inactive; IL-1B inflam inh: inactive; HT1080 IDH1KD tx: inactive

Results for O=P(CCC(F)(F)F)(CCC(F)(F)F)CCC(F)(F)F ?
HT1080NT lethal: inactive; DT40 TDP1 no CPT: inactive; TDP1 cell CPT: inactive; IL-1B inflam inh: inactive; HT1080 IDH1KD tx: inactive

How did COc1ccc(-c2c3c(=O)n(C)c(=O)n(C)c3cn2C2CCCCC2)cc1 do in these assays?
HT1080NT lethal: inactive; DT40 TDP1 no CPT: inconclusive; TDP1 cell CPT: inconclusive; IL-1B inflam inh: -53.8; HT1080 IDH1KD tx: inactive

How did Cc1ccc(NC(=O)COc2ccccc2)c(NC(=O)c2ccccc2C)c1 do in these assays?
HT1080NT lethal: inactive; DT40 TDP1 no CPT: 21µM; TDP1 cell CPT: inconclusive; IL-1B inflam inh: inactive; HT1080 IDH1KD tx: inactive

Results for Cc1ccc2nc(-c3ccc(C#N)cc3)c(Cc3ccccn3)n2c1 ?
HT1080NT lethal: inactive; DT40 TDP1 no CPT: inconclusive; TDP1 cell CPT: inconclusive; IL-1B inflam inh: inactive; HT1080 IDH1KD tx: inconclusive

Results for O=C(NCc1ccccc1C(F)(F)F)C1CCC(=O)N(CCCc2ccccc2)C1 (stereo unspecified) ?
HT1080NT lethal: inactive; DT40 TDP1 no CPT: 29.1µM; TDP1 cell CPT: inconclusive; IL-1B inflam inh: inactive; HT1080 IDH1KD tx: inactive

What do the screens show for `Cc1cccc(-n2ncc(C(=O)NCc3ccco3)c2C2CCN(C(=O)OC(C)(C)C)CC2)c1`?
DT40 TDP1 no CPT: inconclusive; TDP1 cell CPT: 16µM

What do the screens show for `C#CCNC(=O)C1=C[C@H](c2csc3ccccc23)C[C@H](OCc2ccc(CO)cc2)O1`?
HT1080NT lethal: inactive; DT40 TDP1 no CPT: 16.4µM; TDP1 cell CPT: inconclusive; IL-1B inflam inh: inactive; HT1080 IDH1KD tx: inactive

What do the screens show for `Nc1ccn([C@@H]2O[C@H](CO)[C@@H](O)C2O)c(=O)n1` (stereo partly specified)?
HT1080NT lethal: inconclusive; DT40 TDP1 no CPT: 0.0411µM; TDP1 cell CPT: 0.0366µM; IL-1B inflam inh: inactive; HT1080 IDH1KD tx: inconclusive

Results for CCc1ccc(CN2CCC(Oc3ccc(C(=O)N4CCCCC4)cc3)CC2)cc1 ?
HT1080NT lethal: inactive; DT40 TDP1 no CPT: 15µM; TDP1 cell CPT: inconclusive; IL-1B inflam inh: inactive; HT1080 IDH1KD tx: inactive

Results for Cc1ccc(NC(=O)Cc2nnc(SCC(=O)c3ccc(Br)cc3)n2C)cc1 ?
HT1080NT lethal: inconclusive; DT40 TDP1 no CPT: inconclusive; TDP1 cell CPT: inconclusive; IL-1B inflam inh: inactive; HT1080 IDH1KD tx: 11µM

What do the screens show for `CC(C)(C)OC(=O)N1CCC(c2c(C(=O)N3CCN(c4ccc(Cl)cc4)CC3)cnn2-c2ccc(F)cc2F)CC1`?
DT40 TDP1 no CPT: 16µM; TDP1 cell CPT: inconclusive

What do the screens show for `O=C(NC(=S)NNC(=O)c1ccccc1O)c1cccc([N+](=O)[O-])c1`?
HT1080NT lethal: inactive; DT40 TDP1 no CPT: 23.1µM; TDP1 cell CPT: 23.1µM; IL-1B inflam inh: inactive; HT1080 IDH1KD tx: inactive

How did COc1ccc(S(N)(=O)=O)cc1C(=O)N(C)CC(=O)Nc1ccc(N2CCOCC2)cc1 do in these assays?
HT1080NT lethal: inactive; DT40 TDP1 no CPT: inactive; TDP1 cell CPT: inactive; IL-1B inflam inh: inactive; HT1080 IDH1KD tx: inactive

What do the screens show for `CCN1CCN(CCNC(=O)c2ccc(/C=C3/Sc4ccccc4N(Cc4cccc(Cl)c4)C3=O)cc2)CC1`?
HT1080NT lethal: 15µM; DT40 TDP1 no CPT: 18µM; TDP1 cell CPT: 18µM; IL-1B inflam inh: -99; HT1080 IDH1KD tx: inconclusive

How did CCCSc1nsc(NC(=O)CC)n1 do in these assays?
HT1080NT lethal: inactive; DT40 TDP1 no CPT: inconclusive; TDP1 cell CPT: inactive; IL-1B inflam inh: inactive; HT1080 IDH1KD tx: inactive

How did CCNc1ccccc(C(=O)/C=C/c2ccc3c(c2)OCO3)c1=O do in these assays?
HT1080NT lethal: inactive; DT40 TDP1 no CPT: 16µM; TDP1 cell CPT: 8.2µM; IL-1B inflam inh: inactive; HT1080 IDH1KD tx: inactive

How did Cc1cc(C)c(C#N)c(SCC(=O)CC(=O)OC(C)C)n1 do in these assays?
HT1080NT lethal: inactive; DT40 TDP1 no CPT: inactive; TDP1 cell CPT: inconclusive; IL-1B inflam inh: inactive; HT1080 IDH1KD tx: inactive

Results for O=c1[nH]c(C2CC2)nc2sc3c(c12)CCCC3 ?
HT1080NT lethal: inactive; DT40 TDP1 no CPT: inactive; TDP1 cell CPT: inactive; IL-1B inflam inh: inactive; HT1080 IDH1KD tx: inactive

Results for CCOC(=O)C1(CCCc2ccccc2)CCN(C(=O)c2ocnc2C)CC1 ?
HT1080NT lethal: inactive; DT40 TDP1 no CPT: inconclusive; TDP1 cell CPT: inactive; IL-1B inflam inh: inactive; HT1080 IDH1KD tx: inactive

Results for Cc1ccc(NC(=S)NNC(=S)Nc2cccc(C(F)(F)F)c2)cc1 ?
HT1080NT lethal: inactive; DT40 TDP1 no CPT: 29.1µM; TDP1 cell CPT: inconclusive; IL-1B inflam inh: inactive; HT1080 IDH1KD tx: inconclusive

Results for CC1CC(C)CN(C(=O)C2CCN(S(=O)(=O)c3cccc4cccnc34)CC2)C1 (stereo unspecified) ?
HT1080NT lethal: inactive; DT40 TDP1 no CPT: inactive; TDP1 cell CPT: inactive; IL-1B inflam inh: inactive; HT1080 IDH1KD tx: inactive

What do the screens show for `Nc1nc(Cl)nc2c1ncn2C1CCC(CO)O1` (stereo unspecified)?
HT1080NT lethal: inactive; DT40 TDP1 no CPT: 1.5µM; TDP1 cell CPT: 1µM; IL-1B inflam inh: inactive; HT1080 IDH1KD tx: inactive

What do the screens show for `COC(=O)c1ccccc1NC(=O)COC(=O)CO/N=C(\C)c1ccc2c(c1)OCO2`?
HT1080NT lethal: inactive; DT40 TDP1 no CPT: inactive; TDP1 cell CPT: inactive; IL-1B inflam inh: inactive; HT1080 IDH1KD tx: inactive

What do the screens show for `CCCCNC(=O)c1ccc(NS(=O)(=O)c2ccc3[nH]c(=O)[nH]c3c2)cc1`?
HT1080NT lethal: inactive; DT40 TDP1 no CPT: inactive; TDP1 cell CPT: inactive; IL-1B inflam inh: inactive; HT1080 IDH1KD tx: inactive

Results for CCC(=O)Nc1ccc(S(=O)(=O)NCc2ccco2)cc1 ?
HT1080NT lethal: inactive; DT40 TDP1 no CPT: inactive; TDP1 cell CPT: inactive; IL-1B inflam inh: inactive; HT1080 IDH1KD tx: inactive
